The values that follow come from PMC10163288.

The chains are these.
B1: il2ra_site2_3nfp_normal_mot_HHH_b2_04451_000000238_0001_21_37_H_._HHH_b2_00723_af2_0001_0000500044_0000001_0 (protein)
chain: SSSSDLEEEVERLIEEVERLLEEGDKHEAAQLLLEATKLVAELNNEELARILLELFELLQKSSSS
B2: il2ra_site1_3nfp_sap_8_mot_d8099cd8ef6a59b9c03de2010570d688_0001_af2_000000259_0001_37_51_H_._HHH_b2_05910_0001_0000100005_0000001_0_0001 (protein)
chain: SAEEFVKRAKELVPPELQELLERALELALKRQDPKLARLLIKAVAAIQQGDPEKAEEVLKELEER
B3: il2ra_site1_2b5i_normal_mot_HHH_b1_08745_af2_000000166_0001_39_57_H_._HHH_b1_05884_0001_0000600032_0000001_0_af2pred_dldesign_0_af2pred (protein)
chain: SSSSSPEIQKLREMFEEADRLFKAGKYEEAKELLEKALKLAKELGANLELRIIQSALEQLESSSS
B4: il2ra_site1_2b5i_sap_15_mot_1dae16775e8f4074d71d019417416b97_0001_af2_000000275_0001_1_12_H_._HHH_b2_07869_0001_0000400013_0000001_1_0001_af2pred_0001_af2pred_1 (protein)
chain: SSSSTDVAREVFRLLEEADRLARNGNPEEAEKLLREAEELAEENGNRALLKFVRAALRALSSSSS
B5: il2ra_site1_2b5i_sap_9_mot_HHH_b2_07540_af2_000000089_0001_1_16_H_._HHH_b1_01333_af2_0001_0000100003_0000001_0_0001_af2pred_0001_af2pred (protein)
chain: SSSSSSEELLELLREADELFKNGNPEEAEKVLERAEELAERNGTKSMLRSVRSMLELLRESSSSS
B6: il2ra_site1_3nfp_sap_6_mot_HHH_b2_06502_000000163_0001_42_55_H_._HEEHE_0113_0001_0000200018_0000001_0_0001 (protein)
chain: SSSSSNDEAWRLLREAYEEFKKAKSREEMRELLEEAERLARELGDERLLRDIEKWLEQMKSSSSS
B7: il2ra_site2_2erj_sap_24_mot_HHH_b1_07975_000000000_0001_41_57_H_._HHH_b1_08466_af2_0001_0000800020_0000001_0_0001_af2pred_0001_af2pred (protein)
chain: SSSSSEEEEELKEFIEELVREFGLSEEVQKELEEIARFALEQGIDEEDIKKWLKLFAEETSSSSS
B8: il2ra_site2_3nfp_normal_mot_HHH_b1_01086_af2_000000264_0001_39_53_H_._a6da1dbab15e72488587f943ddaf1f3f_0001_1_af2_0001_0000500054_0000001_0 (protein)
chain: DREELLERIVREKDPRVEELLEEIKEAKERNDEELLEKLAKRLALIAFELGDPEVFALAADLQSI
B9: il2ra_site2_3nfp_normal_mot_HHH_b1_08498_000000146_0001_21_37_H_._HHH_b1_08008_0001_0000100001_0000001_0 (protein)
chain: SSSSDEEHLEAATRLIRAAAWALNDPELERRAEELLEEIKEHGDPELKQELAELTHEAFELSSSS
B10: il2ra_site2_2erj_normal_mot_HHH_b1_05749_af2_000000086_0001_23_39_H_._HHH_b2_01918_0001_0000200007_0000001_0 (protein)
chain: SSSSDELEEEVEELLEEVRRAYEEGDLEEAYRLAVRVFALAAENNDPELQRAVTRLLEELSSSSS
B11: il2ra_site1_3nfp_sap_17_mot_0eddeacbb14b769e73e254714f31e2f9_0001_af2_000000052_0001_37_51_H_._7093d3a5e4329be201a559e39cb9bd18_0001_0001_0000800048_0000001_0_0 … (protein)
chain: SSSDEAKELAEEAIEELERLIKEGDVRAVAETIRRIAKELLELNDPEALELLQREVRKLLRSSSS
B12: il2ra_site1_2b5i_sap_17_mot_2cbe48e66a1f39b3fed734b245ab0a04_0001_000000015_0001_17_31_H_._HHH_b1_01921_0001_0000600034_0000001_0_0001_af2pred_dldesign_0_af2pre … (protein)
chain: SSSSSDVKEVLELFEEANKLFQAGKPEEAKEVLEKALEKAKALGAEAHIRIIESALEQLESSSSS
B13: il2ra_site1_3nfp_sap_12_mot_HHH_b1_07180_af2_000000260_0001_1_19_H_._HHH_b2_06317_af2_0001_0000500010_0000001_0_0001_af2pred_0001_af2pred_1 (protein)
chain: SDEELIKKLVRIAVEQNSPRLLRKILRDFERYTGDPEEAERILEELIEEVLGDPEEARRLVEEAK
B14: il2ra_site1_1z92_normal_mot_c9a8daa1dfea21d1414aecde54be4f54_0001_1_af2_000000024_0001_32_46_H_._0e4f66a3c4b070984708d3e1d5382b02_0001_1_af2_0001_0000100008_000 … (protein)
chain: NVAERLFEQAEELGVPPRAVVLALVSAVHAEDPRLREEAEELLERVRRGELPPEEAVRLLAELLE
B15: il2ra_site1_3nfp_sap_9_mot_HHH_b1_03716_af2_000000235_0001_20_37_H_._HHH_b1_05438_0001_0000400011_0000001_0_0001_af2pred_0001_af2pred_1 (protein)
chain: SSSSTELKELLKIVQRLFEEFNLSEEQAQELLQLAEELAKEGVSLEEIEELLRELAERLSSSSSS
B16: il2ra_site2_3nfp_sap_18_mot_11405e7faed88c9d08fdae67291e590b_0001_1_000000110_0001_14_30_H_._HHH_b2_00163_af2_0001_0000300012_0000001_0_0001 (protein)
chain: SSSSDKHERYLRAALELIERAIREGDHEIARRMLETVKSAAEDNNDEEIEELVEELEELLRSSSS
B17: il2ra_site2_2erj_normal_mot_HHH_b1_03609_af2_000000077_0001_42_55_H_._HHH_b2_01692_0001_0000500006_0000001_0 (protein)
chain: SSSSSEVEEEVREILEEAKHIEDPEEREKVLSKAAELAFENNDFEAWSLVSEVFRELAESSSSSS
B18: il2ra_site2_2erj_normal_mot_6bd1339e93f6fdda22195c76da45ec5d_0001_000000136_0001_37_51_H_._HHH_b2_06260_0001_0000100003_0000001_0_af2pred_0001_af2pred (protein)
chain: SSSSSEDEERVEELLEQAEEAAKRDPEKALHLLFEAMEIALKSDNEELLKLVLEVSHRIAESSSS
B19: il2ra_site2_2erj_normal_mot_HHH_b1_05749_af2_000000010_0001_23_39_H_._HHH_b1_07967_0001_0001100051_0000001_1 (protein)
chain: SSSSDWLEELYRLAVELLRLSSRRDEEEFERVYREIERLVEEFNNESAREILEHIRRLFEGSSSS

These entries were drawn from the full list. The hit rate among all sequences tested is not known here. Unmarked numbers belong to inactive results.

This experiment deals with il2ra, P01589. The experiment in a line: yeast display titration.
il2ra, P01589, sequence (P01589 whole entry): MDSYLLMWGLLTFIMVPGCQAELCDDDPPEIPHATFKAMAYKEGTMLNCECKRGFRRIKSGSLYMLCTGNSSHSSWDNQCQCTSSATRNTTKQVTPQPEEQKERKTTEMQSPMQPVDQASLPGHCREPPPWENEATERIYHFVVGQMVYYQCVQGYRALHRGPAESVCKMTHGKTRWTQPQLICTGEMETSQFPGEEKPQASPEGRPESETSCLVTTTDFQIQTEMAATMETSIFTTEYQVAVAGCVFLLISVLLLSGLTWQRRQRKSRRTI
Take B1: the “apparent Kd” value was “no binding seen”.
The result for B2 reads “no binding seen”.
On to B3, for which the “apparent Kd” value was “no binding seen”.
In the case of B4 it was “no binding seen”; in that of B5, “no binding seen”.
In the case of B6 it was “no binding seen”.
The result for B7 reads “no binding seen”; that for B8, “no binding seen”; that for B9, “no binding seen”.
For B10, the “apparent Kd” value was “no binding seen”.
Take B11: the “apparent Kd” value is “no binding seen”.
In the case of B12 it was “no binding seen”; in that of B13, “no binding seen”.
The result for B14 reads “no binding seen”; that for B15, “no binding seen”.
In the case of B16 it was “no binding seen”; in that of B17, “no binding seen”; in that of B18, “no binding seen”.
On to B19, for which the “apparent Kd” value is “no binding seen”.
